# Screens: PubChem, The Scripps Research Institute Molecular Screening Center
# Only some compounds are listed: those with a hit (about 2.9% of all), similar ones and a draw of the others.
# proKLK7 act – activates the human kallikrein-7 zymogen; purified proKLK7, EDANS-DABCYL substrate fluorescence; 100% is mature enzyme control, 0% vehicle; activation, % at 7 µM; 0.9% of 370,000 active;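 active = activation above the mean of all tested compounds plus 3 SD, computed per campaign excluding outliers beyond control limits, cut at about 13% in these data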
# ADAM10 inh – inhibitors of human ADAM10; O14672; recombinant ADAM10, EDANS/DABCYL FRET peptide cleavage, 3 h; inhibition, % at 7 µM; 0.62% of 370,000 active; AID 720582;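 active = inhibition above a per-campaign cutoff equal to the mean of compounds falling between control-based bounds plus 3 SD, cut at about 20% in these data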;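 also: 0% = DMSO wells while the 100% control is not disclosed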
# PLC-beta3 inh – PLC-beta3 (human) inhibition, primary screen | inhibition, % at 12.2 µM | 0.18% of 370,000 active | Purified PLC-beta3, fluorogenic substrate, fluorescence | Q01970; in the data active = inhibition above about 11%;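 also: 0% = median of compound wells on plate and 100% = full blocker control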
# PLCg1 inh – PLC-gamma1 (human) inhibition, primary screen; P19174; purified PLC-gamma1, fluorogenic substrate, fluorescence; inhibition, % at 12.2 µM; 0.84% of 370,000 active; AID 720700; in the data active = inhibition above about 9.5%
# ADAM17 inh – inhibits human ADAM17. recombinant ADAM17, EDANS/DABCYL FRET peptide cleavage. inhibition, % at 6.95 µM. 0.83% of 370,000 active;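 active = inhibition above the mean of compounds lying between control limits plus 3 SD, set per campaign, cut at about 8.5% in these data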;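 also: 0% = DMSO-only wells as the low control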
# Target sequence (P78536 215-824 limits assumed): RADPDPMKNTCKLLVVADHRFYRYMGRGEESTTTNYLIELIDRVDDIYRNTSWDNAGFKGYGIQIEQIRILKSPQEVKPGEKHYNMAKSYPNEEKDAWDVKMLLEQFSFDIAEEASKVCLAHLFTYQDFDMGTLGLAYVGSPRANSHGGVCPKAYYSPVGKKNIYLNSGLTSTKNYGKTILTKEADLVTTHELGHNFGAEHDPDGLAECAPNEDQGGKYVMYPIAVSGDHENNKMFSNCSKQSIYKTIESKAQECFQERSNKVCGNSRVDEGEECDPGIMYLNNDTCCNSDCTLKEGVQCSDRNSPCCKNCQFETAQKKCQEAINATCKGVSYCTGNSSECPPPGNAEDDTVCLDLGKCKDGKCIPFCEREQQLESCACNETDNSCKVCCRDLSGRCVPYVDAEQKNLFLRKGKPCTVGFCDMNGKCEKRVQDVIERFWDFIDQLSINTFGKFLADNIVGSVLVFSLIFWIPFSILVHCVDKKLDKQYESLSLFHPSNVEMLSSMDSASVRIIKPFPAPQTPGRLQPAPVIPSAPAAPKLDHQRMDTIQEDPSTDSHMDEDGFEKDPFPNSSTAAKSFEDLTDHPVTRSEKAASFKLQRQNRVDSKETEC
# ADAM10 confirm – human ADAM10 inhibition, confirmation; 1% of 2,100 active; inhibition, % at 6.95 µM; ADAM10 QFRET peptide cleavage, EDANS fluorescence; shares compounds with ADAM10 inh;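 active = inhibition above about 20% chosen separately for each screening run, limit read from the data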;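 also: 0% = DMSO wells and 100% = marimastat wells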
# ADAM17 counter – counter-screen for ADAM10 exosite inhibitors: inhibitors of human ADAM17 | shares compounds with ADAM10 inh | ADAM17 QFRET peptide cleavage, EDANS fluorescence | inhibition, % at 6.95 µM | 0.5% of 2,100 active | AID 743214;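 active = mean triplicate inhibition above the solvent-only control wells' mean plus 3 SD, cut at about 12% in these data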;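 also: 0% = DMSO wells and 100% = marimastat wells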
# ADAM10 counter – inhibits human ADAM10 in ADAM17 exosite counter-screen; recombinant ADAM10, EDANS/DABCYL FRET peptide cleavage, 3 h; AID 743256; shares compounds with ADAM17 inh; inhibition, % at 6.95 µM; 47% of 2,900 active;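 active = mean inhibition over the triplicate runs exceeds the activity threshold set in the earlier primary screen, cut at about 20% in these data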;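 also: 0% = DMSO wells and 100% = marimastat wells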
# ADAM17 confirm – human ADAM17 inhibition, confirmation; recombinant ADAM17, EDANS/DABCYL QFRET peptide cleavage; 65% of 2,900 active; shares compounds with ADAM17 inh; inhibition, % at 6.95 µM; AID 743257;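 active = mean inhibition across replicates above the hit cutoff set in the primary screen, cut at about 8.5% in these data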;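 also: 0% = DMSO wells and 100% = marimastat wells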
# The depositor's hits bear a star; . = not tested or not shown.
SMILES,proKLK7 act,ADAM10 inh,PLC-beta3 inh,PLCg1 inh,ADAM17 inh,ADAM10 confirm,ADAM17 counter,ADAM10 counter,ADAM17 confirm
O=C(CN(c1cccc(Br)c1)S(=O)(=O)c1ccccc1)N/N=C/c1cc([N+](=O)[O-])ccc1O,1,27*,-5,2,16*,3,1,28*,17*
COC(=O)[C@]12C[C@H](CC(=O)NCc3cccc(C(F)(F)F)c3)C(=O)N(CCc3ccc(OC)c(OC)c3)C1=C[C@H](C1CCCC1)O[C@@H]2C,0,28*,0,1,9.0*,8,2,27*,12*
Cc1ccc(Cn2cc(COC(=O)N3CCOCC3)nn2)cc1,0,4,2,3,-3,.,.,.,.
COC(=O)c1cc2c(c3c4cc(F)ccc4n(S(=O)(=O)c4cccc(C)c4)c13)C(=O)N(Cc1ccc(N(C)C)cc1)C2,-1,0,-5,1,0,.,.,.,.
CC1C(=O)N(Cc2cn(CCC3OCCO3)nn2)CCS(=O)(=O)N1Cc1ccc(-c2ccncc2)cc1 (stereo not drawn),0,-11,2,-1,1,.,.,.,.
Cc1cc(Cn2nc(-c3ccccc3)cc2C(=O)NCc2cccc(Br)c2)on1,0,37*,-5,-1,11*,7,4,24*,16*
O=C(Cn1cnc([N+](=O)[O-])c1)Nc1cc(Oc2ccc(Cl)cc2Cl)cc([N+](=O)[O-])c1,1,23*,3,6,9.5*,7,3,33*,17*
CC(C)(C)N(NC(=O)Nc1ccc(Cl)cc1)C(=O)c1ccccc1,0,-2,0,-2,-1,.,.,.,.
CCCCCCCCCC(=O)N[C@@H]1c2cc(OC)c(OC)cc2C[C@H]1O,-1,-16,-3,-3,-3,.,.,.,.
O=C(O)CCCCCCNS(=O)(=O)c1ccccc1,0,-5,2,4,-4,.,.,.,.
C=C(C)COc1ccc(-c2[nH]ncc2-c2ccccc2OC)c(O)c1,-1,29*,2,5,18*,11,3,37*,19*
CCOc1ccc(-c2[nH]ncc2Oc2ccccc2OC)c(O)c1,0,21*,1,5,9.6*,4,2,30*,15*
CCNC(=O)OCCN1C(=O)CCC12CCC(c1ccc(Cl)cc1)CC2 (stereo not drawn),0,-2,-1,-1,-3,.,.,.,.
COC(=O)[C@]12C[C@H](CC(=O)NCc3cccc(C(F)(F)F)c3)C(=O)N(Cc3ccco3)C1=C[C@H](C(C)C)O[C@@H]2C1CC1,-1,24*,5,2,12*,2,2,49*,24*
O=C(Nc1ccc(C(O)(C(F)(F)F)C(F)(F)F)cc1)c1ccc(Cl)c([N+](=O)[O-])c1,0,34*,1,3,16*,4,2,49*,22*
COC(=O)[C@]12C[C@H](CC(=O)NCc3cccc(C(F)(F)F)c3)C(=O)N(Cc3ccco3)C1=C[C@H](C(C)(C)C)O[C@@H]2C,0,22*,1,-1,10.0*,6,1,42*,21*
C#CCNC(=O)C[C@@H]1C(=O)N2CCCC3=C2[C@@]1(C(=O)OCC)CCC3,0,-11,5,5,-9,.,.,.,.
C=C(C)COc1ccc(-c2nc(N)nc(C(F)(F)F)c2-c2ccc(OC)cc2)c(O)c1,0,5,-18,-10,-2,.,.,.,.
